# Records with an inconclusive call do not appear. A number with no mark means an inactive call. Calls of active or inactive are those of the source. Calls come from the whole dose curve; as a rule, active = well fitted inhibition curve with a large enough effect in the signal ratio, with a control signal flat (not every such curve was filed as active); inconclusive = small, poorly fitted or top-dose-only effect, or effect the other way, or a change in a side signal; inactive = flat fitted curve, though single readings scatter; the % refers to the signal ratio.
# Biological target: Peroxisome proliferator-activated receptor gamma (Homo sapiens) (UniProt P37231)
# Sequence (P37231 whole entry, looked up): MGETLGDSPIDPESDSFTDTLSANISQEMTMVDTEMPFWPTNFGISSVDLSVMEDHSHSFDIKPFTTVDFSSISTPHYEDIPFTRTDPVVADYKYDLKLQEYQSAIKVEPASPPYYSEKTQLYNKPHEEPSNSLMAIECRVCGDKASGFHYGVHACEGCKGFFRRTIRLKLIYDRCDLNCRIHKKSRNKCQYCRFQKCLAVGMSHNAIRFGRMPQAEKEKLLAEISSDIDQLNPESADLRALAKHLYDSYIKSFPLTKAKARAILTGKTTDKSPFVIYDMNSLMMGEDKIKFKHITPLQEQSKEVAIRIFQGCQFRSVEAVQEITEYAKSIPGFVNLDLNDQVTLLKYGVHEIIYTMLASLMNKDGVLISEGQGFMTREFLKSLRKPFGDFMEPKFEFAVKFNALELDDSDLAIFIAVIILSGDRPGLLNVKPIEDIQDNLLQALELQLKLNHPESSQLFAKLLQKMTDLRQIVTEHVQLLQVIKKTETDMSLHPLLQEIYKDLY
# Test: qHTS assay for small molecule antagonists of peroxisome proliferator-activated receptor gamma signaling (AID 588537)
# Settings: HEK293 PPARg-UAS-bla, beta-lactamase ratio, antagonist mode; series mostly up to 76.8 µM; activity, negative = inhibition: at the top concentration
# Description: NIH Chemical Genomics Center [NCGC]
# U.S. Environmental Protection Agency [EPA]
# National Institutes of Environmental Health Sciences [NIEHS]
# National Toxicology Program [NTP]
# The Peroxisome proliferator-activated receptors (PPARs) are lipid-activated transcription factors of the nuclear receptor superfamily with three distinct subtypes namely PPAR alpha, PPAR delta (also called PPAR beta) and PPAR gamma. All these subtypes heterodimerizes with Retinoid X receptor (RXR) and these heterodimers regulate transcription of various genes. PPAR-gamma (glitazone receptor) ligands have been used in the treatment of type 2 diabetes and dyslipidaemia. It is involved in the regulation of glucose and lipid metabolism. PPAR-gamma activates certain genes like Paraoxonase 1 which is responsible for hydrolyzing organophosphates. PPAR-gamma ligands may also be therapeutically important in the treatment of coronary artery disease, obesity and cancer and atherosclerosis.
# NCGC Assay Protocol Summary
# Using a beta-lactamase reporter-gene under control of Peroxisome Proliferator-Activated-gamma (PPAR-gamma) response element, a cell-based assay [GeneBLAzer PPAR-gamma-UAS-bla assay developed by Invitrogen] was used to measure PPAR-gamma ligands signaling. GeneBLAzer PPAR-gamma-UAS-bla-HEK293 cells were used with assay medium containing 1% charcoal/dextran treated FBS. The assay was performed in clear bottom black Greiner 1536-well plates. Library compounds were measured for their ability to inhibit the reporter gene activity. Compounds were screened in a titration series in 1536-well format. The fluorescence intensity (405 nm excitation, 460/530 nm emission) was measured using an EnVision plate reader. Data was normalized relative to Rosiglitazone control (50 nM, 100%), and DMSO only wells (basal, 0%). Concentration-response titration points for each compound were fitted to the Hill equation yielding concentrations of half-maximal inhibition (IC50) and maximal response (efficacy) values.
# qHTS protocol for PPAR-gamma beta-lactamase assay in antagonist mode
# [Step] [Parameter] [Value] [Description]
# 1. Reagent; 5 uL; 3000 cells/well
# 2. Incubation; 37 C for 6-6.5 hrs
# 4. Controls (GW9662, PPAR-gamma antagonist); 23 nL,
# 5. Agonist (Stimulator); 1uL; Rosiglitazone at 50 nM (final) concentration
# 6. Incubation; 37 C for 16 hrs
# 7. Detection reagent; 1 uL of CCF4-dye
# 8. Incubation; RT for 2 hrs
# 9. Detection; Fluorescence; Envision plate reader
SMILES,"activity, negative = inhibition [%]",Potency
CCCCCCCC/C=C\CCCCCCCCCCCCC,1.37,–
CCCOC(=O)c1ccc(C(=O)OCCC)nc1,-6.53,–
O=C(O)c1ccc(C(=O)O)c(C(=O)O)c1,-7.21,–
CNc1nc(=O)n(C2CCCCC2)c(=O)n1C,0.724,–
CC(COCC(C)OC(=O)c1ccccc1)OC(=O)c1ccccc1 (stereo not given),8.28,–
C=C(C)C(=O)OCCOCCOCCOC(=O)C(=C)C,9.04,–
CN=C(N)NCC1CCOC1 (stereo not given),-0.647,–
CC(C)C[C@H](NC(=O)OCC1c2ccccc2-c2ccccc21)C(=O)O,-7.8,–
COCCO,–,inactive
CC(C)Cc1c(C(=O)O)c(C(F)F)nc(C(F)(F)F)c1C1=NCCS1,1.48,–
COC(=O)C1CCC(C(=O)OC)CC1 (stereo not given),0.527,–
CCCCN(CCCC)CCCCCCN(CCCC)CCCC,5.42,–
CC[C@H]1O[C@]2(CC[C@@H]1C)C[C@@H]1C[C@@H](C/C=C(\C)C[C@@H](C)/C=C/C=C3CO[C@@H]4[C@H](O)C(C)=C[C@@H](C(=O)O1)[C@]34O)O2,–,22.4 µM (active)
CC1=CC2C3CC(C=C3C)C2C1 (stereo not given),0.0423,–
C/C=C/C/C=C\CCCCCCCCOC(C)=O,-1.73,–
CC/C=C\CCOC(=O)c1ccccc1O,4.51,–
NC(=O)Cc1cccc2ccccc12,4.37,–
CCC(=O)C1C(=O)CC(C(=O)O)CC1=O (stereo not given),-4.11,–
CS/C(=N\O)C(=O)N(C)C,10,–
c1cc(-c2ccncc2)ccn1,7.72,–

SMILES,"activity, negative = inhibition [%]",Potency
CN(C)CCOCCN(C)C,13,–
CO[Si](CCCNCCN)(OC)OC,-5.09,–
O=C=NCCCCCCN=C=O,-1.98,–
CO[Si](OC)(OC)c1ccccc1,-5.96,–
CCc1cccc(C)c1N(C(=O)CS(=O)(=O)O)[C@@H](C)COC,7.71,–
CNc1nc(=O)n(C2CCC(O)CC2)c(=O)n1C (stereo not given),7.14,–
C=C(C)C(=O)OCC(CC)(COC(=O)C(=C)C)COC(=O)C(=C)C,6.32,–
Cc1ccc(N=Nc2c(O)ccc3ccccc23)c(C)c1,4.56,–
C=Cc1ccc(P(c2ccccc2)c2ccccc2)cc1,-3.03,–
CC(C)c1ccc2cc(C(C)C)ccc2c1,7.24,–
C/C=C/C=C/CCCCCCCO,-1.59,–
CCCCC(CC)CN1C(=O)C2C3C=CC(C3)C2C1=O (stereo not given),-1.37,–
CC(C)(C)c1n[nH]c(=O)n(N)c1=O,-0.97,–
O=C(OCCOCCOC(=O)c1ccccc1)c1ccccc1,3.51,–
CCCCCCC(C)(C)S,-0.977,–
CCCCCCCC(=O)Oc1c(Br)cc(C#N)cc1Br,-7.01,–
c1ccc(-c2ccc(-c3ccccc3)cc2)cc1,7.71,–
CO[Si](CCCOCC1CO1)(OC)OC (stereo not given),1.68,–
Cc1cc(C)c(N)c(Cl)c1,13.7,–
CC(C)(C)[C@H](O)[C@H](Cc1ccc(Cl)cc1)n1cncn1,–,inactive
